Measurements from PubChem BioAssay AID651692 (Broad Institute, 2012).
Results with a measured potency or affinity are listed apart. Active and inactive are the calls of the source.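 How the source made its calls: active means fitted half-maximal concentration for loss of cell signal no higher than twice the top valid tested concentration; inconclusive means flat curve at 30 to 70% inhibition, or poor fit; inactive means flat within 30%, signal rise, or potency above limit.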

assay: cytotoxicity toward MDA-MB-231 breast cancer cells – cell-based, CellTiter-Glo luminescence, cherry-pick, cytotoxicity control for RAD54 inhibitor project, dose response (AID 651692); conditions: MDA-MB-231 viability, 24 h; series mostly up to 26 µM;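 further: more negative values mean stronger loss of viable cell signal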

| Structure (SMILES) | outcome |
| --- | --- |
| CN(C)CCNC(=O)c1cccc(-c2cnc3c(NC=O)cc(-c4ccccc4F)cn23)c1 | inactive |
| COc1ccccc1C(=O)C(O)c1ccccc1OC (centres undefined) | inactive |
| Nc1cccc2nc3ccccc3cc12 | inactive |
| COc1cc(NCCCNC(C)C)c2nccc(C)c2c1 | inactive |
| CCN(CC)CCNC(=O)c1cc2c(-c3ccc(Cl)cc3)nn(C)c2s1 | inactive |
| CCCCN(CC)CCCNC(=O)c1cc2c(=O)n(C)c3ccccc3c2n1C | inactive |
| O=C(Nc1cccc([N+](=O)[O-])c1)c1cc(S(=O)(=O)N2CCOCC2)cs1 | inactive |
| CCOC(=O)c1cnc2c(C)cccc2c1NCCCN1CCOCC1 | inactive |
| Cc1cccc2cc3c(N)c(C#N)sc3nc12 | inactive |
| Cc1ccc(S(=O)(=O)CCSc2ccc(C(F)(F)F)cn2)cc1 | inactive |
| O=C(Nc1cccc(Cl)c1)c1cc(S(=O)(=O)N2CCOCC2)cs1 | inactive |
| Cc1cccn2c(=O)c3cc(C(=O)NCCN4CCOCC4)c(=N)n(CCN4CCOCC4)c3nc12 | inactive |
| COc1cc(-c2cnc3c(NC=O)cc(-c4cccc(C(=O)NCCN(C)C)c4)cn23)cc(OC)c1OC | inactive |
| CCOc1ccc2nc(C)cc(Nc3ccc4c(c3)OCCO4)c2c1 | inactive |
| CCNC1CCC(Nc2ccnc3cc(Cl)ccc23)CC1 (centres undefined) | inactive |
| CCN1CCN(c2cc(C)c3cc(NC(=S)N4CC(C)CC(C)C4)ccc3n2)CC1 (centres undefined) | inactive |
| Cc1cc(Nc2ccc3c(c2)OCCO3)c2cccc(C)c2n1 | inactive |
| Cc1ccc2nc(C)cc(Nc3ccc4c(c3)OCCO4)c2c1 | inactive |
| CCOC(=O)c1c(C)n(C)c2ccc(OCC(O)CN3CCC(C)CC3)cc12 (centres undefined) | inactive |
